Data published in PubChem BioAssay (NCI).
The panel holds about 79,000 compounds, 15% with a hit somewhere; the sample as a whole holds those more often. Values without a mark were called inactive. The source made the active and inactive calls. Cut-off read from the data, not from the text of the source: active = growth inhibition above about 70%; inactive = the rest.

Experiments:
[1] = NCI Yeast Anticancer Drug Screen. Data for the rad50 strain (AID 155);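 note: 0% = growth of vehicle-only cultures of the same strain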; conditions: S. cerevisiae rad50 strain growth inhibition; at 50.0 µM; hits give high values
Summary of the method: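 A DNA repair-deficient yeast mutant serves as the test organism; compound-induced growth inhibition is calculated against vehicle-treated cells.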

[2] = NCI Yeast Anticancer Drug Screen. Data for the mec2-1 strain (AID 157); conditions: S. cerevisiae mec2-1 strain, at 50.0 µM, hits give high values
Summary of the method: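 Cells of the genetically defined mec2-1 yeast strain are incubated with test compound. Inhibition of growth is calculated against vehicle-treated controls.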

[3] = NCI Yeast Anticancer Drug Screen. Data for the sgs1 mgt1 strain (AID 161);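 note: 0% = growth of cultures given vehicle only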; conditions: S. cerevisiae sgs1 mgt1 strain, at 50.0 µM, hits give high values
Summary of the method: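 Read-out: growth inhibition vs vehicle controls. Cells: mutant yeast strain deficient in DNA damage repair.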

[4] = NCI Yeast Anticancer Drug Screen. Data for the cln2 rad14 strain (AID 165);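 note: 0% = growth equal to vehicle treated cultures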; conditions: S. cerevisiae cln2 rad14 strain, at 50.0 µM, hits give high values
Summary of the method: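 The screen exposed genetically defined yeast (cln2 rad14) to test compounds and scored growth inhibition relative to vehicle-treated controls.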

[5] = NCI Yeast Anticancer Drug Screen. Data for the bub3 strain (AID 167); conditions: S. cerevisiae bub3 mutant strain, at 50.0 µM, hits give high values
Summary of the method: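 Inhibition values come from growth of compound-treated mutant yeast normalised to vehicle-treated controls.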

[6] = NCI Yeast Anticancer Drug Screen. Data for the mlh1 rad18 strain (AID 175); conditions: S. cerevisiae mlh1 rad18 strain growth inhibition; at 50.0 µM; hits give high values
Summary of the method: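 Compound-treated yeast growth, normalised to vehicle controls. Strain bears defined DNA repair mutations.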

Compound | growth inhibition [1] | growth inhibition [2] | growth inhibition [3] | growth inhibition [4] | growth inhibition [5] | growth inhibition [6]
CCOc1ccccc1NC(=O)C1CCCCC1C(=O)O (stereo unspecified) | 14.2% | 16.7% | 14.6% | 25.6% | 12.7% | 7.8%
O=P(O)(O)c1ccc2c(c1)OCCOCCOCCOCCO2 | -41.9% | -10.9% | -29.5% | -21.9% | -24.4% | -14.8%
CC(C)(C)C1CCC2c3c([nH]c4ncccc34)C3C(=O)N(c4ccccc4)C(=O)C3C2C1 (stereo unspecified) | 20.4% | -6.15% | 1.7% | -67.2% | -32.6% | -7.85%
CN(C)Cc1ccc2ccccc2c1 | 0.2% | 7.1% | 9.95% | -39.1% | 6.85% | -14.3%
CC(C)C(NC(=O)C(Cc1ccccc1)NC(=O)[C@H]1CCC[C@H]1NC(=O)C(Cc1ccc(OC(C)(C)C)cc1)NC(=O)OC(C)(C)C)C(N)=O (stereo partly specified) | -11.2% | -6.7% | -15.8% | 18.7% | -7.65% | -0.2%
CC(=O)CCCC(=O)O | 10.5% | 1.25% | -24.5% | -11.9% | 0.45% | 10.2%
CC(C)CC(NC(=O)CN1C(=O)c2ccccc2C1=O)C(=O)O (stereo unspecified) | -10.3% | -41.6% | 7.4% | 3.2% | -17% | -24.1%
CN(C)Cc1cc(C(=O)/C=C/c2ccccc2Cl)cc(CN(C)C)c1O | -47% | -22.6% | -27.4% | -43.9% | 3.9% | -31.1%
CC(C)c1ccc2c(c1)CCC1C2(C)CCCC1(C)C(O)c1ccccc1 (stereo unspecified) | 9.45% | -6.65% | 8.6% | -17.1% | 8.05% | 32.1%
CCCCCCCCCCCC[N+]1(C)CCS(=O)CC1 (stereo unspecified) | 84.7% (active) | 84.3% (active) | 80% (active) | 70.7% (active) | 63.4% | 85.3% (active)
OCC1SC(O)C(O)C(O)C1O (stereo unspecified) | 28.2% | -5.55% | 11.8% | 10.7% | 25.1% | 19.6%
COC1CC(OC2C(C)OC(OC3C(C)OC(OC4C(C)OC(O[C@H]5CC[C@@]6(C)C(=CC[C@]7(O)[C@@H]6C[C@@H](OC(=O)/C=C/c6ccccc6)[C@@]6(C)[C@]7(O)CC[C@@]6(O)C(C)=O)C5)CC4OC)CC3OC)CC2OC)OC(C)C1O (stereo partly specified) | 31% | 19.2% | 5.35% | 25.9% | 7.15% | -27.6%
Cc1ccc(P(=O)(O)O)c([N+](=O)[O-])c1 | 5.4% | 1.7% | -3.65% | -7.2% | -4.35% | 12.9%
N#C/C(=C\N1CC(=O)NC1=S)c1nc2ccccc2s1 | 4.75% | 8.45% | -6.05% | 23.3% | 24.9% | 19.2%
NCCCCCC(CCN)SCC1OC(n2cnc3c(N)ncnc32)C(O)C1O (stereo unspecified) | 17.6% | -2.45% | -5.1% | -7.45% | -0.95% | 25.9%
CC(C)(c1cn(Cc2ccccc2)c2ccccc12)c1cn(Cc2ccccc2)c2ccccc12 | 39% | 4.2% | 17.9% | 21.1% | -4.05% | 10.8%
CC(C)(O)C1CCC/C1=N/NC(N)=O (stereo unspecified) | -7.5% | 5% | 5.2% | 3.55% | -10.3% | -11.3%
Cc1c(C(=O)O)[nH]c2c(Cl)ccc(C)c2c1=O | -34.2% | -9.15% | 9.5% | -44.5% | 9.8% | 4.75%
O=C(Nc1ccccc1C(F)(F)F)Oc1ccc(Cl)cc1Cc1ccccc1 | 99.4% (active) | 99.6% (active) | 99.7% (active) | 99.3% (active) | 99.2% (active) | 99.5% (active)
N#Cc1sc2c(c1OC(=O)c1ccccc1)c(=O)n(-c1ccccc1)c(=S)n2-c1ccccc1 | -2.65% | 10.8% | 3.45% | -12.4% | -5.95% | 18%
NC(=O)c1n[nH]c(C2OC(CO)C(O)C2O)n1 (stereo unspecified) | -1.5% | -6.8% | 0.9% | -15.7% | 5.75% | -7.5%

Compound | growth inhibition [1] | growth inhibition [2] | growth inhibition [3] | growth inhibition [4] | growth inhibition [5] | growth inhibition [6]
CCc1ccccc1NC(=O)C1=C(C)NC(C)=C(C(=O)Nc2ccccc2CC)C1c1cccc([N+](=O)[O-])c1 | -0.95% | 52% | 24.2% | 17.9% | 36.5% | 20.5%
COC(C(O)C(O)C(O)C(O)CO)n1cnc2cncnc21 (stereo unspecified) | 4.05% | 5.45% | 7.8% | 2.9% | -4.2% | 2.45%
CC(OC(C(O)C=O)C(O)C(O)CO)C(=O)N[C@@H](C)C(=O)O (stereo partly specified) | 6.1% | -8.55% | -0.75% | -2.45% | -9.2% | 25.8%
CC(C)CCOC(=O)C1C(=O)CC(c2ccccc2)C1c1ccccc1 (stereo unspecified) | 11.1% | 3.5% | -6.35% | -0.15% | 6% | 6.25%
c1ccc(C[S][Sn]([c]2ccccc2)([c]2ccccc2)[c]2ccccc2)cc1 | 97.5% (active) | 96.2% (active) | 97% (active) | 94.4% (active) | 97% (active) | 93% (active)
O=C1CCCC(c2ccccc2)O1 (stereo unspecified) | -3.1% | -14.2% | 5.2% | -67.5% | -27.4% | 14.7%
CSC(C(OC(C)=O)C(OC(C)=O)C(OC(C)=O)C(COC(C)=O)OC(C)=O)n1cnc2c(=S)nc[nH]c21 (stereo unspecified) | 26.4% | -12.4% | -11.6% | 13.2% | -0.45% | 1.95%
CC1=NN(C(=O)c2ccc(Cl)cc2)C(=O)/C1=C/c1ccc(Cl)cc1 | -28.6% | -47.4% | -69.2% | -19.6% | -33% | -44.2%
CC(=O)Nc1cccc2ccc([N+](=O)[O-])cc12 | 13.1% | 0.9% | -3.8% | 16.4% | -5.7% | 7.85%
COc1cc(C2c3cc4c(cc3OC(C)(OC)C2C(C)=O)OCO4)cc(OC)c1O (stereo unspecified) | 4.05% | -6.25% | -24.6% | -2.9% | -1.2% | -0.35%
O=C(O)c1cc(Cl)ccc1[N+](=O)[O-] | 18.6% | -11% | 5.5% | 7.65% | 2.3% | 11%
O=[N+]([O-])c1ccc(N=N/C(Cc2ccccc2)=N\Nc2ccccc2)cc1 | 31.4% | 12.9% | -0.2% | 22.6% | -10.4% | 4.65%
COCCCC(NC(=O)C(CC(C)C)NC(=O)OCc1ccc(OC)cc1)C(=O)OC (stereo unspecified) | -9.6% | -12.9% | -2.25% | 6.6% | -9.1% | 7.8%
Br/C=C/c1ccccc1 | 23.6% | 11.3% | 0.6% | -14.7% | 5.85% | 46.1%
O=C1COC(=O)/C1=C/c1ccccc1 | -0.4% | -7.85% | -4.75% | 2.3% | -15.8% | -1.05%
CCc1c(Cl)nc(N)nc1Nc1ccc(C)cc1 | -20.7% | -4.8% | -11.2% | -25% | 12% | -6.55%
Cc1c(C#N)c(=N)oc2ccccc12 | 7.9% | 7.35% | 22.8% | 14.5% | 18.1% | -31.5%
Cc1nc2c(ncn2C2OC(CO)C(O)C2O)c(=O)[nH]1 (stereo unspecified) | -2.7% | 11.2% | -2.7% | -3.7% | 0.85% | -18.4%
CC1(C)CC(=O)C(C(c2ccccc2)C2C(=O)CC(C)(C)CC2=O)C(=O)C1 | 4% | -8.9% | 1.8% | 2.6% | 6.5% | 7%
Cc1ccc(C(=N)c2ccccc2Cc2ccccc2)cc1 | -14.4% | -10.7% | -12.8% | 2.75% | 3.9% | -20.3%
